Source: PubChem
In the library only some 3.6% were active in any assay of this set; here they are far more common.
mHTT CaM bind – disrupts binding of mutant huntingtin to calmodulin; inhibition, % at 15 µM; actives 3.6% (n = 190,000); AlphaScreen His-mHTT/GST-CaM binding, luminescence; AID 1671202
Pf apPOL block – Pf-apPOL DNA polymerase inhibition. AID 1794808. actives 0.25% (n = 210,000). inhibition, % at 10 µM. Recombinant Pf-apPOL, molecular beacon fluorescence, 1.5 h
A number is an active result; ! = a repeat was not active. Rule as the data show it: active = inhibition above about 50%; inactive = the rest.

How did CC(COc1ccc(C(C)C)cc1)NC(=O)c1ccco1 (stereo not drawn) do in these assays?
mHTT CaM bind: inactive; Pf apPOL block: inactive

What do the screens show for `O=C(c1ccc(C(F)(F)F)cc1)N1CCC(Cc2nnc(-c3ccccc3)o2)CC1`?
mHTT CaM bind: 57; Pf apPOL block: inactive

Results for CCC(=O)N1CCc2cc(Br)cc(S(=O)(=O)NCCCOC(C)C)c21 ?
mHTT CaM bind: inactive; Pf apPOL block: inactive

Results for COc1ccc(N2COc3ccc4c(c3C2)OC(=Cc2ccc(OC)c(OC)c2OC)C4=O)cc1 ?
mHTT CaM bind: 81.1; Pf apPOL block: inactive

Results for Cc1ccc(CNC(=O)N2CCCCC2c2nncn2CC2CC2)cc1 (stereo not drawn) ?
mHTT CaM bind: inactive; Pf apPOL block: inactive

What do the screens show for `N#CC(=Cc1ccc(C(F)(F)F)cc1Cl)S(=O)(=O)c1ccccn1`?
Pf apPOL block: inactive

Results for COc1ccc(C=C2Oc3c(CN4CCN(C)CC4)c(O)cc(C)c3C2=O)cc1OC ?
mHTT CaM bind: inactive; Pf apPOL block: inactive

What do the screens show for `Oc1ccc(Br)cc1C1=NNC(c2cccs2)C1` (stereo not drawn)?
mHTT CaM bind: inactive; Pf apPOL block: inactive

What do the screens show for `COc1ccc(Cl)cc1Nc1ncnc2sc3c(c12)CCC(C)C3` (stereo not drawn)?
mHTT CaM bind: inactive; Pf apPOL block: inactive

How did Cc1[nH]nc(-c2ccc(OC(C)C)cc2O)c1Oc1ccccc1 do in these assays?
mHTT CaM bind: 67; Pf apPOL block: inactive

What do the screens show for `CNC(=O)C1CN(C(=O)c2c(F)cccc2F)CC12CCCC2` (stereo not drawn)?
mHTT CaM bind: inactive; Pf apPOL block: inactive

What do the screens show for `CC(C(=O)NCc1ccncc1)N1CCN(c2cccc(Cl)c2)CC1` (stereo not drawn)?
mHTT CaM bind: inactive; Pf apPOL block: inactive

How did COc1ccc(C(=O)CC2(O)C(=O)N(Cc3ccc(Cl)cc3)c3ccccc32)cc1[N+](=O)[O-] (stereo not drawn) do in these assays?
mHTT CaM bind: 100; Pf apPOL block: inactive

How did COc1ccc(OC)c(NS(=O)(=O)c2ccc3[nH]c4c(c3c2)CCCC4)c1 do in these assays?
mHTT CaM bind: 71; Pf apPOL block: inactive

How did CCSc1ccccc1C(=O)Nc1cccc2ccc(OC)nc12 do in these assays?
mHTT CaM bind: inactive; Pf apPOL block: inactive

Results for COc1cc(C(=O)N2C(=S)C(c3ccccc3)=NC23CCCCC3)cc(OC)c1OC ?
mHTT CaM bind: inactive; Pf apPOL block: inactive

Results for COc1cccc(/C=C2\CCC3=C2OC(N)=C(C#N)C3c2cccc(OC)c2)c1 (stereo not drawn) ?
mHTT CaM bind: 78.0; Pf apPOL block: inactive

How did COc1ccc(C2=N/C(=C\C=C\c3ccccc3)C(=O)O2)cc1 do in these assays?
mHTT CaM bind: inactive; Pf apPOL block: inactive

How did Cc1ccccc1N=c1oc2ccc([N+](=O)[O-])cc2cc1C(=O)Nc1nccs1 do in these assays?
mHTT CaM bind: inactive; Pf apPOL block: inactive

How did CCCc1ccc(S(=O)(=O)NCCC2CCN(C(=O)NC3CCCCC3)CC2)cc1 do in these assays?
mHTT CaM bind: inactive; Pf apPOL block: inactive

Results for O=C(c1ccc(Cl)c(Cl)c1)N1CCN(c2ccc(F)cc2[N+](=O)[O-])CC1 ?
mHTT CaM bind: 53; Pf apPOL block: inactive

Results for Cc1c(Cl)cccc1NC(=O)N1CC(C)Oc2ccccc21 (stereo not drawn) ?
mHTT CaM bind: inactive; Pf apPOL block: inactive

How did CC1=C(C#N)C(=O)NC(=O)/C1=C\c1ccc(-c2ccc(Cl)cc2Cl)o1 do in these assays?
mHTT CaM bind: 71!; Pf apPOL block: inactive

What do the screens show for `Nc1nnc(SCC(=O)C2CC2)s1`?
mHTT CaM bind: inactive

How did Cc1nc(-c2cccnc2)nc2c1CCC(=O)N2CCC1=CCCCC1 do in these assays?
mHTT CaM bind: 57; Pf apPOL block: inactive

What do the screens show for `C=CCc1ccccc1OCC(O)CN1CCCCC1` (stereo not drawn)?
mHTT CaM bind: inactive; Pf apPOL block: inactive

What do the screens show for `O=C(Nc1cccc(Cl)c1)N1CCc2nc(-c3ccccc3)ncc2C1`?
mHTT CaM bind: inactive; Pf apPOL block: inactive

Results for N#CC1=C(S)NC2=C(C(=O)CCC2)C1Cc1ccccc1 (stereo not drawn) ?
mHTT CaM bind: 59; Pf apPOL block: inactive

What do the screens show for `O=C(Nc1cccc2cccnc12)c1ccccc1O`?
mHTT CaM bind: inactive; Pf apPOL block: inactive

What do the screens show for `Cc1ccccc1NC(=O)Cn1cnc2c(-c3ccccc3)csc2c1=O`?
mHTT CaM bind: inactive; Pf apPOL block: inactive

What do the screens show for `Cc1cc(N)c(-n2cc3c(c2-c2ccccc2)c(=O)n(C)c(=O)n3C)cc1C`?
mHTT CaM bind: inactive; Pf apPOL block: 82

How did COc1ccc(C(=O)NCCc2nc3ccccc3n2Cc2ccccc2F)cc1OC do in these assays?
mHTT CaM bind: inactive; Pf apPOL block: inactive

Results for COC(=O)C=C1NCC(OC(=O)c2ccc(C(C)(C)C)cc2)CNC1=O (stereo not drawn) ?
Pf apPOL block: inactive

How did COc1ccc2nc(C3=C(O)c4ccccc4C3=O)sc2c1 do in these assays?
mHTT CaM bind: inactive; Pf apPOL block: inactive
